This is a sample that favours compounds with a hit; in the whole collection about 1.2% have one here.
IL1B NFkB inh – blocks IL-1B driven NFkB nuclear translocation in HUVEC cells. inhibition, % at 2 µM. HUVEC IL-1B NFkB p65 nuclear translocation imaging. 94,000 tested, 0.43% active;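 active = inhibition above about 30% together with a positive call from visual inspection of the well image, limit read from the data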;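 note: nuclear over cytoplasmic p65 intensity ratio measured by imaging; 0% = IL-1B stimulated DMSO wells and 100% = unstimulated DMSO wells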
sEH act – increases human soluble epoxide hydrolase activity; 91,000 tested, 0.04% active; activation, % at 2 µM; AID 717; purified human sEH enzymatic activity, activator screen; in the data active = activation above about 37%
Target sequence (P34913 whole entry, looked up): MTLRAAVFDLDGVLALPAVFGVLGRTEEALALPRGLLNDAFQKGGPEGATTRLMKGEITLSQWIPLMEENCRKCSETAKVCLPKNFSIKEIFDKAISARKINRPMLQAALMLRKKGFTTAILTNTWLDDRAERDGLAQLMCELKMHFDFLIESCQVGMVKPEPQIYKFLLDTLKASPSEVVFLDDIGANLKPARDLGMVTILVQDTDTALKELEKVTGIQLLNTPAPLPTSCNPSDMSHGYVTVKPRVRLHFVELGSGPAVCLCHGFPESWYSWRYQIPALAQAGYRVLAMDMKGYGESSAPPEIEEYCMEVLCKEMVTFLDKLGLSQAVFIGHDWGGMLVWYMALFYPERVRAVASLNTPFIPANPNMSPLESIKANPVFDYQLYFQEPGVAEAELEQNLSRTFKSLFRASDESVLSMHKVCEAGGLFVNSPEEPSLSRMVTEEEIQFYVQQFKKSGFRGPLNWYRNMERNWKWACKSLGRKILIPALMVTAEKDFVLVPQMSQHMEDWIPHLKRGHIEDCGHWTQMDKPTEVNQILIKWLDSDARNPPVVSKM
NFkB transloc pot – enhances IL-1B driven NFkB nuclear translocation; activation, % at 2 µM; 94,000 tested, 0.3% active; AID 819; HUVEC IL-1B NFkB p65 nuclear translocation imaging;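 active = activation above 40%, about the mean plus 3 SD, also judged a hit on visual image review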;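 note: percent activation is computed from the nuclear over cytoplasmic p65 intensity ratio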
IL1B cytotox – toxic to HUVEC cells under IL-1B stimulation. HUVEC cell count loss, Hoechst imaging, IL-1B stimulated. cell count reduction, % at 2 µM. 94,000 tested, 0.41% active. AID 845;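 active = cell count reduction more than 3 SD above the screen-wide mean, cut at about 70% in these data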;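 note: normalized per plate to untreated control cells as the no-loss baseline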
sEH inhibitor – blocks human soluble epoxide hydrolase activity; AID 707; inhibition, % at 2 µM; 91,000 tested, 0.34% active; recombinant human sEH enzymatic activity assay; P34913; in the data active = inhibition above about 80%
Active calls of the source: *.

Screening CC(C)NC(=O)c1ccc(-c2ccc(Cl)c(C(F)(F)F)c2)o1 returned IL1B NFkB inh 4, sEH act -9, NFkB transloc pot -4, IL1B cytotox -11 and sEH inhibitor 11.
Screening COC(CN1C(=O)C(O)=C(C(C)=O)C1c1ccccn1)OC (stereo not drawn) returned IL1B NFkB inh -4, sEH act 14, NFkB transloc pot 4, IL1B cytotox -2 and sEH inhibitor -15.
CCN(CC)c1ccc(-c2nn3c(-c4ccccc4OC)nnc3s2)cc1 was read as IL1B NFkB inh 29, sEH act 20, NFkB transloc pot -29, IL1B cytotox 71* and sEH inhibitor -23.
COc1ccccc1NS(=O)(=O)c1cccc(C(=O)NN)c1 was read as IL1B NFkB inh 11, sEH act -94, NFkB transloc pot -11, IL1B cytotox -13 and sEH inhibitor 94*.
For COC(=O)CN(c1cccc(F)c1)S(C)(=O)=O the results were IL1B NFkB inh -71, sEH act -4, NFkB transloc pot 71*, IL1B cytotox 0 and sEH inhibitor 7.
For O=C(NCc1ccccc1)C1(c2ccccc2)CCN(S(=O)(=O)c2ccccc2)CC1 the results were IL1B NFkB inh -24, sEH act -15, NFkB transloc pot 24, IL1B cytotox -77 and sEH inhibitor 17.
Screening CCOC(=O)c1[nH]cc(-c2ccccc2)c1N1CCOCC1 returned IL1B NFkB inh 10, sEH act -2, NFkB transloc pot -10, IL1B cytotox -7 and sEH inhibitor 2.
Screening O=C(O)c1ccccc1-c1ccccc1C(=O)NCCCO returned IL1B NFkB inh -6, sEH act 37*, NFkB transloc pot 6, IL1B cytotox 6 and sEH inhibitor -33.
`COc1cccc(-n2nc3c(-n4ncc(C#N)c4N)nnc(C)c3c2C)c1` gave IL1B NFkB inh 46*, sEH act 6, NFkB transloc pot -46, IL1B cytotox 15 and sEH inhibitor -3.
Screening CS(=O)(=O)N1CCC(C(=O)N2CCc3ccccc3C2)CC1 returned IL1B NFkB inh -17, sEH act 39*, NFkB transloc pot 17, IL1B cytotox -24 and sEH inhibitor -39.
Cc1cc(C(F)(F)F)n2ncc(C(=O)O)c2n1 was read as IL1B NFkB inh 1, sEH act -6, NFkB transloc pot -1, IL1B cytotox 16 and sEH inhibitor 10.
Screening COc1ccc(N2C(C)=CS/C2=C(/C#N)c2nnc(N3CCOCC3)n2-c2ccccc2)cc1 returned IL1B NFkB inh -46, sEH act -4, NFkB transloc pot 46*, IL1B cytotox -9 and sEH inhibitor 4.
`O=C1CC(C(=O)Nc2ccc(C(=O)N3CCOCC3)cc2)C2(CCCCC2)O1` (stereo not drawn) gave IL1B NFkB inh 1, sEH act -1, NFkB transloc pot -1, IL1B cytotox 90* and sEH inhibitor 2.
Screening CCC(CC)NC(=O)COC(=O)c1ccc(OCC(=O)Nc2ccccc2OC)c(OC)c1 returned IL1B NFkB inh 2, sEH act -83, NFkB transloc pot -2, IL1B cytotox 0 and sEH inhibitor 83*.
Screening COC(=O)C(NC(=O)c1ccccc1Cl)(Nc1ncc(S(=O)(=O)c2ccc([N+](=O)[O-])cc2)s1)C(F)(F)F (stereo not drawn) returned IL1B NFkB inh -11, sEH act 8, NFkB transloc pot 11, IL1B cytotox -4 and sEH inhibitor -7.
For COc1ccc(N2Cc3cccc(C(=O)N4CCN(C(=O)c5ccco5)CC4)c3C2=O)cc1 the results were IL1B NFkB inh 14, sEH act -9, NFkB transloc pot -14, IL1B cytotox 5 and sEH inhibitor 7.
Screening O=C(Nc1ccc(-c2nc3ccc(NC(=O)c4cccs4)cc3[nH]2)cc1)c1cccs1 returned IL1B NFkB inh -17, sEH act 12, NFkB transloc pot 17, IL1B cytotox 4 and sEH inhibitor -15.
Cc1oc(-c2ccccc2F)nc1CN1CCC(C(=O)NC2CCCc3ccccc32)CC1 (stereo not drawn) was read as IL1B NFkB inh -9, NFkB transloc pot 9 and IL1B cytotox -26.
Cc1ccc(-c2cc(NC(=O)CCl)n(-c3ccccc3)n2)cc1 was read as IL1B NFkB inh -9, sEH act -8, NFkB transloc pot 9, IL1B cytotox -71 and sEH inhibitor 6.
`COC(=O)c1ccc(NC(=O)CN2C(=O)CSC2=O)cc1` gave IL1B NFkB inh -9, sEH act 3, NFkB transloc pot 9, IL1B cytotox -27 and sEH inhibitor -6.
`COc1ccccc1/C=C/C=N/N1CCN(Cc2cccc3ccccc23)CC1` gave IL1B NFkB inh 3, sEH act -1, NFkB transloc pot -3, IL1B cytotox -57 and sEH inhibitor 3.
